From paper PMC5540273 (PLoS ONE, 2017)

tested on: TNK1; details: concentration: 1 μM, replicates: in singlicate; n = 1
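Note: KINOMEscan kinase panel screen.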

SMILES	%Inh [%]
Nc1ncnc2scc(-c3ccc(NC(=O)Cc4cc(F)ccc4F)cc3)c12.O=C(O)C(F)(F)F [SB-731254-M]	44
CC(C)c1nc(-c2ccc(F)c(NS(=O)(=O)c3c(F)cccc3F)c2)c(-c2ccnc(Nc3ccc(N4CCOCC4)nc3)n2)s1 [GSK1804250]	100
NCCC(NC(=O)c1cc(Br)c(-c2ccnc3[nH]ccc23)s1)c1ccccc1.O=C(O)C(F)(F)F.O=C(O)C(F)(F)F (centres unmarked) [GSK1307810]	0
COc1ccc(NC(=O)c2ccoc2)cc1-c1ccc(C(=O)NCC2CC2)cc1 [GW810437]	16

tested on: TNK2; details: concentration: 1 μM, replicates: in singlicate; n = 1

SMILES	%Inh [%]
CCn1c(-c2nonc2N)nc2c(-c3ccccc3)ncc(OCCCN)c21.O=C(O)C(F)(F)F.O=C(O)C(F)(F)F [GSK260205]	8
Cc1ccc(-c2ccc3occ(-c4ccc(S(C)=O)cc4)c3c2)nn1 (centres unmarked)	0
Cn1cc(-c2ccc3c(c2)CCN3C(=O)Cc2cc(F)cc(F)c2F)c2c(N)ncnc21 [GSK2634140]	7
COc1ccc(C)c(Nc2ccnc(Nc3ccc(-c4cnc[nH]4)cc3)n2)c1.Cl [GW784041]	36
c1ccc(Oc2ccc(Nc3ccnc4cc(-c5ccc(CN6CCCCC6)o5)ccc34)cc2)nc1 [GW567143]	36
CN(c1ccc(F)c(NC(=O)c2cccc(OC(C)(C)C#N)c2Cl)c1)c1ccc2nc(NC(=O)C3CC3)sc2n1	0
COc1cc(Nc2nccc(N3CCC(NS(=O)(=O)c4ccc(NC(C)=O)cc4)CC3)n2)cc(OC)c1OC [GSK1379825]	76
